# Measurements reported in ChEMBL document CHEMBL3988442, “University of Dundee, Small-Polar-MMV Screening Library” (2021).
# For some assays here: Results with a measured potency or affinity are listed apart.
# Columns and labels:
# Set-up in all cases: scale not given: direction of the effect not stated beside the values
# [1] = biological target: Protein translocase subunit SecA (Escherichia coli (strain K12)) (UniProt P10408); assay: Assay to Identify E. coli SecA ATPase Inhibitors; type: functional; details: 30 µM
# Protein translocase subunit SecA (Escherichia coli (strain K12)), sequence (P10408 whole entry): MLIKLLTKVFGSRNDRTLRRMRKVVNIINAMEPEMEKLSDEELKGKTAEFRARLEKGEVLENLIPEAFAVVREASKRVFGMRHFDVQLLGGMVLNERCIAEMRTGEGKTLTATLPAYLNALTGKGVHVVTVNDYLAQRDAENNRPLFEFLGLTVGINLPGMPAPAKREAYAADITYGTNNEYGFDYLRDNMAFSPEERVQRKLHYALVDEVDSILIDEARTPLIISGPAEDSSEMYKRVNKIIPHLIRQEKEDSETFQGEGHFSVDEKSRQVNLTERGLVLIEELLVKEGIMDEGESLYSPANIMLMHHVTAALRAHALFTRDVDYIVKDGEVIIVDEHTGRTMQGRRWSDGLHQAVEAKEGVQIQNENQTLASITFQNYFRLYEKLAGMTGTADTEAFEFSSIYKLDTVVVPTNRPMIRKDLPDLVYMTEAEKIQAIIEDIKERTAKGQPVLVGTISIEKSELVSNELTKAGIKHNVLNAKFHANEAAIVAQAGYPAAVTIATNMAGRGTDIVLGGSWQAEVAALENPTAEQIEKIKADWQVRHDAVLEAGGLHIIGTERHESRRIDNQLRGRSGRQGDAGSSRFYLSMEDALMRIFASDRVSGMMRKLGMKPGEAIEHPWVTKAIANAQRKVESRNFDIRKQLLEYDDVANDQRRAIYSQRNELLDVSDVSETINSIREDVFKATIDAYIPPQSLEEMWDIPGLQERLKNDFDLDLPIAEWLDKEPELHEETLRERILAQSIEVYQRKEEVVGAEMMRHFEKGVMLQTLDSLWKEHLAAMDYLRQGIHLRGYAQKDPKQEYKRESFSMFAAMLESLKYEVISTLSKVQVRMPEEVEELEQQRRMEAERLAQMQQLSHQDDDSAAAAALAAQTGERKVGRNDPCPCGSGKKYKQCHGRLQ
# [2] = biological target: T1, Ubiquitin-activating enzyme e1, putative (Leishmania donovani (strain BPK282A1)) (UniProt E9BSI1); assay: Leishmania donovani Ubiquitin Activating Enzyme (LdE1); type: functional; details: 30 µM
# T1 sequence (whole entry): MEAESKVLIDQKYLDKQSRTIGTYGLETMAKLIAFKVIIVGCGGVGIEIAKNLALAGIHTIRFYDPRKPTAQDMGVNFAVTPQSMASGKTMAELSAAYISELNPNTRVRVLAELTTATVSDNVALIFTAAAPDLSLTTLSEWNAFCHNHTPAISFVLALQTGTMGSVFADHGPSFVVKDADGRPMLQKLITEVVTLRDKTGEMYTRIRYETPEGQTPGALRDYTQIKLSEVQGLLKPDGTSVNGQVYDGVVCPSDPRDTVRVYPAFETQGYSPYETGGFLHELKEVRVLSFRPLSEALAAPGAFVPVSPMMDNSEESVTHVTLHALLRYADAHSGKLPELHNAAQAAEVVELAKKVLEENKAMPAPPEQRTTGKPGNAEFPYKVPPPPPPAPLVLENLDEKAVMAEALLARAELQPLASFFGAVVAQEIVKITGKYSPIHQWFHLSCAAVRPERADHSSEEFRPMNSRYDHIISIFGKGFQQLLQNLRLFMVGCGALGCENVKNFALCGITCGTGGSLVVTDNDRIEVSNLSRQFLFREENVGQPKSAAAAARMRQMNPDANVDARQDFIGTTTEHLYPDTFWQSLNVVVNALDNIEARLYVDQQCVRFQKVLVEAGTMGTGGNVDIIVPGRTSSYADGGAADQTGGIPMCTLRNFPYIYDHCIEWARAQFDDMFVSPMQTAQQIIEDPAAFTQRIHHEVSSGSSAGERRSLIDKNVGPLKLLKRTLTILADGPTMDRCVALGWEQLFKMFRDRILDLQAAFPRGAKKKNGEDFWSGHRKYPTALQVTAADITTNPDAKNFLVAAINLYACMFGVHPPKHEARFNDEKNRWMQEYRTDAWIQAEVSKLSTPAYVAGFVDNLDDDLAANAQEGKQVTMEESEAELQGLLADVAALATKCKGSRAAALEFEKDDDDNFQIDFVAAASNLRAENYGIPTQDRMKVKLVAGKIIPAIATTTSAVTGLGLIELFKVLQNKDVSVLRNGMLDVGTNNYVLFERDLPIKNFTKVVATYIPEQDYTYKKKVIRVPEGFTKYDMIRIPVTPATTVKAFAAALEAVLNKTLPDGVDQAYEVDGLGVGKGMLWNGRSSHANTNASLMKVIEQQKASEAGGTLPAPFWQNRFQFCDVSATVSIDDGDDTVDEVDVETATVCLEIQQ
# [3] = biological target: Sialic acid-binding Ig-like lectin 9 (Homo sapiens) (UniProt Q9Y336); assay: Hs-Siglec9 ALPHAscreen SOP 20170721; details: 10 µM
# Sialic acid-binding Ig-like lectin 9 (Homo sapiens), sequence (Q9Y336 whole entry): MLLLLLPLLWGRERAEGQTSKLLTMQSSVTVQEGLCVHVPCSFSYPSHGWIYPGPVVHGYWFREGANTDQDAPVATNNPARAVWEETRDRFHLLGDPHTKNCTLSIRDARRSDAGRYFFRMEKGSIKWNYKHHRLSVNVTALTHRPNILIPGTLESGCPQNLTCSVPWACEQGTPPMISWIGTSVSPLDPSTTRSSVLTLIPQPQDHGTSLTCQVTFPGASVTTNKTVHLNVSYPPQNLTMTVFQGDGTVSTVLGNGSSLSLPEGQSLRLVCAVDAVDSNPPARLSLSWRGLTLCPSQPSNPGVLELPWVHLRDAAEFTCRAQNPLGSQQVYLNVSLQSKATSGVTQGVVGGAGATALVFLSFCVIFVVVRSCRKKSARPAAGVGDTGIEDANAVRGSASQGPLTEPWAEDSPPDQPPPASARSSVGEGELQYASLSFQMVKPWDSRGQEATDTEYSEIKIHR
# Trypanosoma cruzi = assay: Trypanosoma cruzi phosphomannomutase and mannose-1-phosphate guanylyltransferase assay; type: functional; details: 10 µM
# [4] = biological target: T2, Arginase-2, mitochondrial (Homo sapiens) (UniProt P78540); assay: in vitro enzyme assay to detect the production of urea directly proportional to the activity of Arginase II; type: functional; details: 33.3 µM; further: in the data most compounds retested in dose-response had high values
# T2 sequence (whole entry): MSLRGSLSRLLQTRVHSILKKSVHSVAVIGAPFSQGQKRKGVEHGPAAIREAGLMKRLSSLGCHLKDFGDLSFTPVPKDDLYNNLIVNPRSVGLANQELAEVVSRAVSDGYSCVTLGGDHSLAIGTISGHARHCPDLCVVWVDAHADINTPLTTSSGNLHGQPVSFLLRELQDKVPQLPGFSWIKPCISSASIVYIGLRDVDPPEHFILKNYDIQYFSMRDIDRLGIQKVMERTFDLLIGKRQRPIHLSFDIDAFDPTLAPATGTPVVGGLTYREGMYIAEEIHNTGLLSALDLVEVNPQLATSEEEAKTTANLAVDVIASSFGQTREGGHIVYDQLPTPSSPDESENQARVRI
# [5] = biological target: T3, Proteasome subunit beta (Trypanosoma cruzi) (UniProt O96673); assay: Trypanosoma cruzi proteasome chymotrypsin-like activity (TcProtChymo) assay.; further: in the data most compounds retested in dose-response had high values; type: functional; details: 9.37 µM
# T3 sequence (whole entry): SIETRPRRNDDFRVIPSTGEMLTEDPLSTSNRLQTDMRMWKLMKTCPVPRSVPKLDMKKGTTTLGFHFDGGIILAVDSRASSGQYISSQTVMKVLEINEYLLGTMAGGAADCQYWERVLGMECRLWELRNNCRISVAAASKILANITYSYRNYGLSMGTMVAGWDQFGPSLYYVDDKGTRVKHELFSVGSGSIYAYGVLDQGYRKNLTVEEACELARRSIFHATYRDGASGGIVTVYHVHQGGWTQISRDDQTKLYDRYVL
# Homo sapiens = species: Homo sapiens; assay: To identify inhibition of the IFN signalling (Jak-Stat) pathway via expression of an eGFP reporter gene under the control of an IFN-stimulated response element (ISRE) containing MxA promoter.; type: functional; details: 30 µM
# [6] = biological target: T4, Tyrosyl-tRNA synthetase, putative (Trypanosoma cruzi (strain CL Brener)) (UniProt Q4DSP6); assay: Trypanosoma cruzi tyrosyl tRNA synthetase (TcYRS) _High Tyrosine SOP; type: functional; details: 30 µM; further: in the data most compounds retested in dose-response had high values
# T4 sequence (whole entry): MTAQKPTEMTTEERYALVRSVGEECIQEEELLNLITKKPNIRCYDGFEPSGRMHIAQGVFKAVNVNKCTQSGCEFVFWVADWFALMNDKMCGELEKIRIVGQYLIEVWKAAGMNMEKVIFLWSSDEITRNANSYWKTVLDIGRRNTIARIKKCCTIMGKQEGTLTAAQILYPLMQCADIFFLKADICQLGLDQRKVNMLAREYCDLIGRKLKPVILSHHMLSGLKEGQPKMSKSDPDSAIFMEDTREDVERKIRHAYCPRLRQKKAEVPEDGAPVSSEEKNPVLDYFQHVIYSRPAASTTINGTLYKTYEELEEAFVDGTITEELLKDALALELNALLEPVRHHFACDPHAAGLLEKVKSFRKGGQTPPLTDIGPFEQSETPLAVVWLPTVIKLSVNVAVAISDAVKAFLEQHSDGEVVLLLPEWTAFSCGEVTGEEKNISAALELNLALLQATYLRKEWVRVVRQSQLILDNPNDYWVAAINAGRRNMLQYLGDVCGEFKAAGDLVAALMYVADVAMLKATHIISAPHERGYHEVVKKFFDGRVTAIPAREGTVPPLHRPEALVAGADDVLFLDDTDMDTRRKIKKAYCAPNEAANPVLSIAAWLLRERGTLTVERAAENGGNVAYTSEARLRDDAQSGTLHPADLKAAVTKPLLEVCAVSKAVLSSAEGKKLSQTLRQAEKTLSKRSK
# [7] = biological target: T4, Tyrosyl-tRNA synthetase, putative (Trypanosoma cruzi (strain CL Brener)); assay: Trypanosoma cruzi tyrosyl tRNA synthetase (TcYRS) SOP; type: functional; details: 30 µM
# [8] = biological target: Chromo domain-containing protein 1 (Saccharomyces cerevisiae (strain ATCC 204508 / S288c) (Baker's yeast)) (UniProt P32657); assay: ScCHD-1 Enzyme Inhibition Assay; type: functional; details: 30 µM; further: in the data most compounds retested in dose-response had high values
# Chromo domain-containing protein 1 (Saccharomyces cerevisiae (strain ATCC 204508 / S288c) (Baker's yeast)), sequence (P32657 whole entry, the tested form may be a part): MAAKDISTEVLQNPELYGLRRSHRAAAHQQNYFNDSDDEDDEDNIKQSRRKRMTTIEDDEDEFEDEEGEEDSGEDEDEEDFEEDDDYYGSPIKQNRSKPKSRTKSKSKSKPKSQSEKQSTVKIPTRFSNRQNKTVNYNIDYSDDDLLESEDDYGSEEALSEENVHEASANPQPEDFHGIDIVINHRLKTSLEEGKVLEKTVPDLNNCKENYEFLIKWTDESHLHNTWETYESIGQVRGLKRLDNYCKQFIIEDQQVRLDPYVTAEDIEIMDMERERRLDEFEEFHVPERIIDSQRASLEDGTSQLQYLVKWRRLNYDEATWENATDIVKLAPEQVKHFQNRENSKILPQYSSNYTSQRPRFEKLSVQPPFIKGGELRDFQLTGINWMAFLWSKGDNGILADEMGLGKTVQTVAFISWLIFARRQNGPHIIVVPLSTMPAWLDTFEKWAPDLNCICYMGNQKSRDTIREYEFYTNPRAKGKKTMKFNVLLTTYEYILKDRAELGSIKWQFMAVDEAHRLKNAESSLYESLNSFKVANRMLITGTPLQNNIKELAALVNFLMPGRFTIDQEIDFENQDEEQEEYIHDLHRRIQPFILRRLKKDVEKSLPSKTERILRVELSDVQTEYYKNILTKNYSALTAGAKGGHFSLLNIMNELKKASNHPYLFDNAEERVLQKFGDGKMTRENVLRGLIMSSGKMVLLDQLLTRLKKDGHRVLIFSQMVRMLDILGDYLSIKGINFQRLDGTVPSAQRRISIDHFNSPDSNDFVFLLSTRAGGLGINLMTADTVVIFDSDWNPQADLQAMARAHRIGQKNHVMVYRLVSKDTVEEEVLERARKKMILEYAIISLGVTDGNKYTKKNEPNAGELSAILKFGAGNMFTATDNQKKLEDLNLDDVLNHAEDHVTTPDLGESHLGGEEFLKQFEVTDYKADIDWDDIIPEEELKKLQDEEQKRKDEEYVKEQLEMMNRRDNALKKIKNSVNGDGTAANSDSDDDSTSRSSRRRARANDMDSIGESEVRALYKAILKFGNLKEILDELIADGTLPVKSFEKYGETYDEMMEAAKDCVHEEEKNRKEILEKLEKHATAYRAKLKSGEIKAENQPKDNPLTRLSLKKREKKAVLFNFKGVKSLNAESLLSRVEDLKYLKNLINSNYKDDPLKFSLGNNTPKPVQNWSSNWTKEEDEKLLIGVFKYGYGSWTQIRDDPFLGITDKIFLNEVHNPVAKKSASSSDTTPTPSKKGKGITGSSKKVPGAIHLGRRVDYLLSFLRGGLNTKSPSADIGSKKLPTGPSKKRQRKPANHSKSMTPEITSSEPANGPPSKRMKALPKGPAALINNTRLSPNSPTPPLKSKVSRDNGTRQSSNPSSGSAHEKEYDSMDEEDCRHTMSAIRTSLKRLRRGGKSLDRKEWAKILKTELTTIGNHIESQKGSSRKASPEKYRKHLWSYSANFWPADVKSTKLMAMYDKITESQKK
Structure (SMILES),Percent Effect [1] [%],Percent Effect [2] [%],Percent Effect [3] [%],Percent Effect (Trypanosoma cruzi) [%],Percent Effect [4] [%],Percent Effect [5] [%],Percent Effect (Homo sapiens) [%],Percent Effect [6] [%],Percent Effect [7] [%],Percent Effect [8] [%]
COc1ccc(-n2ncc(C(=O)NCC3COC(C)(C)O3)c2N)cc1 (stereo not given),97.8,14.7,-6.21,-0.592,1.33,14.8,15.7,1.06,5,-19.9
Cn1cc(CN2CCCN(C(=O)c3cn4ccccc4n3)CC2)cn1,-2.59,25.6,-16.8,4.04,-0.41,20.1,13.6,3.35,22.9,15.2
CCNc1cc2c(nn1)CCN(C(=O)c1ccc(CNC(C)=O)o1)C2,-4.81,8,4.09,-1.81,3.99,6.36,5.79,3.68,15.4,-12.3
c1ccc(-n2ncc(CN3CCCC3Cn3cccn3)n2)cc1 (stereo not given),-6.8,-13,24.4,-2.61,-0.205,5.44,1.65,-1.96,-2.35,3.05
O=C(Cc1csc(-c2nnc[nH]2)n1)N1CCCC1Cn1cccn1 (stereo not given),-1.04,8,5.84,-0.402,-3.1,8.74,-1.78,2.63,5.13,-9.48
NC(=O)c1cc(C2CCCN(CCOCC(F)(F)F)C2)n[nH]1 (stereo not given),-3.84,2.56,-22.8,9.3,-5.33,8.45,-4.53,2.39,10.8,26.2
Cc1ccn(CCC(=O)N2CCOC(c3nc(-c4cccs4)no3)C2)n1 (stereo not given),1.88,9.33,1.5,-5.52,4.42,8.7,7.42,2.12,10,-26.2
Cc1nc(C2CCN(C(=O)CO)CC2)cc(N2CCOCC2)n1,-2.95,8.11,8.92,8.05,22,8.22,-12.6,6.92,17.1,0.691
O=S(=O)(NCCN1CCCCC1Cn1cncn1)c1ccccc1 (stereo not given),-1.12,0,6.15,1.68,7.99,-5.61,-18.3,1.96,9.41,-1.75
CC(=O)N1CCC2(CCCN(Cc3ccc(Cl)c(C(F)(F)F)c3)C2)C1 (stereo not given),-6.95,3.9,-5.84,1.07,-1.22,1.15,-5.5,-8.95,10.3,0.22
O=C1NC2(CCN(Cc3cccnc3)CC2)CC1c1ccncc1 (stereo not given),-3.31,6.49,-5.51,-7.69,-0.405,19,-18.7,1.58,10.3,4.74
CC(=O)N1CCc2c(nc(-c3ccncc3)nc2N(C)CC(O)CO)C1 (stereo not given),-4.98,2.7,3.26,-2.62,5.94,3.94,12.2,5.85,14.6,-4.24
Cc1nc(-c2ccccc2F)sc1C(=O)N1CCN(C)CC1,-7.34,2.7,4.45,-0.679,-3.85,18.5,4.62,3.72,12.2,-3.18
CC(=O)N1N=C(c2ccccc2)OC1C(=O)NCCC1=CCCCC1 (stereo not given),1.88,12,-5.04,-0.986,2.21,7.55,26.2,-1.06,5,-32.1
O=C(c1cnccn1)N1CCCC2(COCCN(CC3CC3)C2)C1 (stereo not given),-3.64,-1.3,-5.88,-2.43,-0.81,7.15,-2.31,-0.526,5.13,-0.986
Cn1cc(CN2CCOCC3(C2)CN(c2ccccc2)C(=O)CO3)cn1 (stereo not given),-5.71,9.09,-4.81,-1.85,0,5.03,-7.25,6.84,10.3,-1.15
CN(C)S(=O)(=O)N1CCN(c2ccnc(N3CCCC3)n2)CC1,-3.6,-2.7,-0.53,3.01,-1.75,8.39,-13.3,3.72,4.88,-0.866
Cc1nccn1Cc1nnc(C2CCCN(Cc3cccnc3)C2)n1C (stereo not given),-4.77,16.2,4.69,5.53,-6.64,12.3,5.04,9.04,14.6,-2.63
Cc1cc(C(=O)NCc2ccc(N3CCCC(C(N)=O)C3)cc2)no1 (stereo not given),-3.67,10.7,2.55,3.01,4.88,11.1,3.86,2.63,5.13,-7.24
Cc1nc(COC[C@@H]2CCC[C@@]23CNCCO3)cs1,-4.17,6.49,-6,-4.19,4.05,13,8.21,6.84,2.56,-5.3
CC(=O)N1CCCC1c1cc(N2CCN(C3CCCC3)CC2)cc(C)n1 (stereo not given),-0.907,17.3,-8.17,-2.96,1.33,7.22,6.74,4.23,15,-23.3
NCc1cn(-c2ccccc2C(=O)NCc2ccccc2)cn1,-2.27,14.7,1.6,-0.592,1.33,10.2,26.2,6.35,15,-23.1
O=S(=O)(N1CCCC1)N1CCCCC1CCc1ccccc1 (stereo not given),-6.97,0,-0.69,-3.59,-1.05,13,25.4,-3.72,-4.88,-0.676
